Sampled rows, rich in hits. Any-hit rate of the full collection: about 3.4%.
GalR3 antag: antagonists of human GalR3. O60755. 360,000 tested, 0.44% active. AID 651719. inhibition, % at 3 µM. HEK293 GalR3-CNG cAMP membrane potential fluorescence; galR3 body fused to GalR1 C-terminus;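 active = inhibition above the screen-wide average plus 3 SD, cut at about 13% in these data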;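 also: forskolin and galanin both at EC90 stimulate the cells; cAMP rise reported by CNG channel membrane potential dye signal; 0% = forskolin plus galanin with DMSO and 100% = forskolin alone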
SMARCA2 act: activators of SMARCA2 function. MG213 cells, MMTV-luciferase reporter, dexamethasone, overnight. 370,000 tested, 1% active. AID 652017. activation, % at 9.1 µM; in the data active = activation above about 7.8%;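 also: 0% = vehicle wells and 100% = reference activator wells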
Gli-Sufu antag: Gli-Sufu pathway antagonism | Sufu-KO-LIGHT fibroblasts, Gli luciferase reporter luminescence | inhibition, % at 5 µM | 340,000 tested, 0.74% active | AID 588413;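 active = inhibition above about 55%, limit read from the data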;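 also: 0% = DMSO-treated cells and 100% = wells with medium but no cells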
COUP-TFII inh: blocks human COUP-TFII nuclear receptor; P24468; inhibition, % at 8.6 µM; 370,000 tested, 0.7% active; HEK293T NGFI-A luciferase reporter, luminescence;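 active = inhibition above a per-plate cutoff, mean inhibition of test wells between control levels plus 3 SD, cut at about 38% in these data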;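 also: cells cotransfected with COUP-TFII expression vector driving the NGFI-A reporter; 0% = median of COUP-TF2 test wells and 100% = reporter-only cells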
Target sequence (P24468 whole entry, looked up): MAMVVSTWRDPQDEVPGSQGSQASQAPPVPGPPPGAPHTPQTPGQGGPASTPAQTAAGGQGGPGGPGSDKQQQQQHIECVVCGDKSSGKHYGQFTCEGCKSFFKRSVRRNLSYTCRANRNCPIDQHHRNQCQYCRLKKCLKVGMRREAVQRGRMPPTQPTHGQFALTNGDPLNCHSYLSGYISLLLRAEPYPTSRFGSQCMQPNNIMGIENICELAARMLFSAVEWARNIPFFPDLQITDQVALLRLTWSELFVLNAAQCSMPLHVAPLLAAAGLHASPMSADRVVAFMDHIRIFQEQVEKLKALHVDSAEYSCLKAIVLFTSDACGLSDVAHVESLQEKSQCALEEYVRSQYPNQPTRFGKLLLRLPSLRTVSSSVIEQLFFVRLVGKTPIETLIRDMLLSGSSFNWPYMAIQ
GAA850 FXN act: increases GAA850 frataxin promoter reporter activity. 360,000 tested, 0.56% active. activation, % at 6 µM. HEK293 lucGAA850 FXN promoter luciferase reporter, 24 h; percent of 10 µM SAHA response;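 active = activation above the average of all compounds screened plus 3 SD, cutoff fixed separately per campaign, cut at about 7.5% in these data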;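 also: 0% = DMSO wells and 100% = 10 µM SAHA wells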
H9c2 protect: protects H9c2 cardiomyocytes from peroxide injury. H2O2 injury protection, ATPLite, 2 h. protection from H2O2 cell death, % at 20 µM. 360,000 tested, 0.63% active. AID 588492;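 active = compounds giving at least 50% protection of heart cells from peroxide-induced death in the single-dose screen, raw or plate-pattern-corrected value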;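 also: 0% = DMSO wells with peroxide and 100% = DMSO wells without peroxide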
GAA30 FXN cntr: GAA30 FXN promoter activation counter-screen | shares compounds with GAA850 FXN act | HEK293 lucGAA30 FXN promoter luciferase, 24 h; DMSO = 0%, 5 µM ipriflavone = 100% | activation, % at 6 µM | 1,900 tested, 66% active | AID 588350;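 active = mean activation above the mean of solvent-only control wells plus 3 SD, cut at about 22% in these data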;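 also: counterscreen of GAA850 promoter hits where activity marks nonselective or luminescence artifacts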
FXN GAA850 conf: confirmation of GAA850 frataxin (FXN) promoter activators; shares compounds with GAA850 FXN act; HEK293 lucGAA850 FXN promoter luciferase reporter, 24 h; 100% = activation by SAHA; activation, % at 6 µM; 1,900 tested, 86% active;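 active = mean activation above a set limit taken from the primary screen, cut at about 8% in these data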;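 also: 0% = DMSO wells and 100% = 10 µM SAHA wells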
* hit, by the source's call; . = not tested or not shown.

SMILES	GalR3 antag	SMARCA2 act	Gli-Sufu antag	COUP-TFII inh	GAA850 FXN act	H9c2 protect	GAA30 FXN cntr	FXN GAA850 conf
Cc1snc(SCC(=O)c2ccc(F)cc2)c1C#N	-4	0	-38	-28	8.2*	-3	79*	28*
N#CC1=C(N)S[C@H](C(=O)C23CC4CC(CC(C4)C2)C3)[C@H]1c1ccncc1	.	.	-3	.	8.5*	1	4	12*
COc1cc2c(cc1OC)C(C)N(S(=O)(=O)c1ccc(C)cc1)CC2 (stereo not drawn)	-8	0	12	-9	2	-1	.	.
O=c1[nH]cnc2c1c(-c1ccccc1)cn2-c1ccc(Br)cc1	-2	-3	-7	-5	1	1	.	.
CCc1nnc(NC(=O)CCN2C(=O)C3CCCCC3C2=O)s1 (stereo not drawn)	-1	0	-15	-13	3	-3	.	.
CCC(=O)N1CCN(c2ccc(NC(=O)c3ccc([N+](=O)[O-])o3)cc2Cl)CC1	-1	1	28	-12	9.3*	-22	42*	26*
Cc1cc(-c2sccc2Br)nc(-n2cccc2)n1	3	-2	12	5	1	-20	.	.
Cc1ccc(OCCOc2cccc(Br)c2)c([N+](=O)[O-])n1	-10	6	-67	-41	7.6*	-16	81*	40*
CCN(CC)C(=O)c1sc2nc(-c3ccc(OC)cc3)cn2c1C	-2	3	-67	-50	9.8*	-6	125*	41*
CCCC(=O)Nc1ccc(-c2nc3cc(C)c(C)cc3o2)cc1	-8	3	-111	-35	9.8*	-10	108*	48*
COC(CN1CCc2c(C)nc3c(C#N)cnn3c21)OC	-2	-1	12	-16	2	0	.	.
CCOc1ccccc1Nc1ccnc2cc(Cl)ccc12	-8	-4	44	6	-1	-16	.	.
N#C/C(=C\c1cccs1)c1nc2ccccc2[nH]1	-3	1	-40	-24	6	-6	.	.
Nc1c(Cl)ncnc1N/N=C/c1ccnc2ccccc12	-7	3	-17	-19	4	-3	.	.
O=C(Cn1ncc(Cl)c(Cl)c1=O)N1CCOCC1	-5	-11	3	-4	9.3*	-7	11	7
COc1cccc(-c2nnc3sc(C4CCCCC4)nn23)c1	-5	2	-35	25	-3	-5	.	.
Cc1cc(C)nc(SC2c3cccc4cccc(c34)C2NS(=O)(=O)c2ccccc2)n1 (stereo not drawn)	-6	0	22	-10	8.6*	-4	15	14*
O=C(Nc1cccnc1Cl)c1ccc2c(Cl)c3c(nc2c1)CCC3	6	5	-57	-60	7.7*	-30	113*	30*
Clc1ccc(-c2cnc3cccnn23)cc1	-6	0	.	-11	9.0*	-3	38*	15*
CC(C)(C)c1csc(NC(=O)CS(=O)(=O)c2ccccc2)n1	-6	0	1	-1	7.9*	-7	51*	15*
CCOc1ccc(NC(=S)N(CCc2c(C)[nH]c3ccc(C)cc23)Cc2cccnc2)cc1	4	-3	0	3	-1	2	.	.
O=C(N/N=C/c1cccc([N+](=O)[O-])c1)c1ccc2c(c1)OCCO2	-3	5	-84	-46	8.9*	-16	119*	37*
Cn1c(O)c(C=NCCCCCC(=O)O)c(=O)n(C)c1=O	-4	0	4	4	2	-2	.	.
O=C(O)C1(C(=O)O)CCC2(CCCCC2)CC1	-1	2	.	1	-1	4	.	.
COC(=O)c1c(-c2ccccc2)csc1NC(=O)c1ccco1	1	6	-87	-39	11*	-9	110*	45*
SMILES	GalR3 antag	SMARCA2 act	Gli-Sufu antag	COUP-TFII inh	GAA850 FXN act	H9c2 protect	GAA30 FXN cntr	FXN GAA850 conf
Cc1cccc(C)c1NC(=O)CNC(=O)c1ccc2nc[nH]c2c1	-4	-2	-2	5	0	2	.	.
N#Cc1ccc(/C=C(\C(=O)C(=O)O)c2ccc3ccccc3n2)cc1	6	6	3	-48	8.3*	2	132*	43*
O=S(=O)(NCC(Nc1ccc(Cl)cc1)c1ccccc1)c1ccc(Cl)cc1 (stereo not drawn)	-7	-5	-4	-2	8.5*	-15	7	10.0*
N#C/C(=C/c1ccc(O)c(O)c1)c1nc2ccccc2[nH]1	10	3	-18	-14	9.2*	39	102*	39*
CC(NS(=O)(=O)c1ccc(Br)cc1)C(c1cccs1)N1CCN(C)CC1 (stereo not drawn)	.	-1	7	-1	17*	5	11	2
O=C(O)c1cnn(-c2nc(-c3ccc(Cl)c(Cl)c3)cs2)c1C(F)(F)F	1	-3	2	-16	8.1*	5	60*	32*
Cc1c(C(=O)NCc2ccco2)sc2nc(-c3ccccc3)cn12	.	-1	-34	-7	18*	2	56*	29*
O=C(N/N=C/c1cccc2ccccc12)c1n[nH]c2c1CCCC2	-6	0	-5	-12	-2	-6	.	.
CCOc1cccc2cc(-c3nnc(NCc4ccco4)s3)c(=O)oc12	-5	1	-26	-8	3	28	.	.
COc1ccc(C(=O)/C=C/C(=O)N(CC(=O)NC2CCCCC2)Cc2ccccc2)c(O)c1	1	-4	33	19	7.6*	-32	-88	-23
Cc1ccc(S(=O)(=O)N/N=C\c2cn(-c3ccccc3)nc2-c2ccccc2)cc1	-9	-1	-6	-2	4	-12	.	.
COc1ccc([C@@H]2[C@@H]3C(=O)N(C(C)(C)C)C(=O)[C@@H]3[C@]3(CC(C)C)C(=O)N(c4cccc(Br)c4)C(=O)N23)cc1	-12	-1	4	12	17*	-6	27*	14*
COc1cc(NC(=O)Cn2ncc(Cl)c(Cl)c2=O)c(C)cc1[N+](=O)[O-]	0	-12	10	23	12*	-26	-82	-18
Oc1ccc(/C=N\Nc2nncc(-c3ccccc3)n2)cc1	2	-6	15	-6	8.7*	12	40*	18*

Assay outcomes: PubChem, several laboratories
